Results from PubChem BioAssay (EPA / NIEHS).
Active and inactive are the calls of the source. How the source made its calls: active means hit-call score of the fitted dose curve at least 0.9, where 1 is the maximum; inactive means score below 0.9.

Assays:
[1] = BSK_CASM3C_SRB: Viability Assessment in the BioMAP Diversity Plus: CASM3C Assay (AID 2283050); details: primary human coronary artery smooth muscle cells;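 further: cells exposed to compound for 24 h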
[2] = read-out: Thrombomodulin, THBD (gene 7056); test: BSK_CASM3C_Thrombomodulin: BioMAP Diversity Plus: CASM3C Assay for Thrombomodulin Biomarker Activity (AID 2283051); details: primary human coronary artery smooth muscle cells; actives raise or lower the signal;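 further: thrombomodulin protein level measured by ELISA 24 h after dosing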
[3] = read-out: Tissue Factor, F3 (gene 2152); test: BSK_CASM3C_TissueFactor: BioMAP Diversity Plus: CASM3C Assay for Tissue Factor Biomarker Activity (AID 2283052); details: primary human coronary artery smooth muscle cells; actives raise or lower the signal;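 further: cell surface tissue factor protein level read by ELISA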
[4] = read-out: Interferon-gamma inducible Protein 10 (IP10), CXCL10 (gene 3627); test: BSK_hDFCGF_IP10: BioMAP Diversity Plus: hDFCGF Assay for Interferon-gamma inducible Protein 10 (IP10) Biomarker Activity (AID 2283053); details: primary human foreskin fibroblasts; actives raise or lower the signal
Method in brief: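 Primary human foreskin fibroblasts exposed to chemicals for 24 h. IP-10 measured by ELISA; changes fitted bidirectionally against DMSO baseline.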

[5] = read-out: Urokinase-type plasminogen activator receptor (uPAR), PLAUR (gene 5329); test: BSK_CASM3C_uPAR: BioMAP Diversity Plus: CASM3C Assay for Urokinase-type plasminogen activator receptor (uPAR) Biomarker Activity (AID 2283054); details: primary human coronary artery smooth muscle cells; actives raise or lower the signal;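 further: cell-surface uPAR protein level quantified by ELISA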
[6] = read-out: Vascular cell adhesion molecule 1 (VCAM1), VCAM1 (gene 7412); test: BSK_CASM3C_VCAM1: BioMAP Diversity Plus: CASM3C Assay for Vascular cell adhesion molecule 1 (VCAM1) Biomarker Activity (AID 2283055); details: primary human coronary artery smooth muscle cells; actives raise or lower the signal;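 further: VCAM-1 protein level quantified by ELISA on the cells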
[7] = read-out: Collagen III, COL3A1 (gene 1281); test: BSK_hDFCGF_CollagenIII: BioMAP Diversity Plus: hDFCGF Assay for Collagen III Biomarker Activity (AID 2283056); details: primary human foreskin fibroblasts; actives raise or lower the signal
Method in brief: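 ELISA readout of Collagen III in human dermal (foreskin) fibroblasts, taken 24 h post-treatment. Gain or loss relative to DMSO vehicle fitted in both directions.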

[8] = read-out: Epidermal growth factor receptor (EGFR), EGFR (gene 1956); test: BSK_hDFCGF_EGFR: BioMAP Diversity Plus: hDFCGF Assay for Epidermal growth factor receptor (EGFR) Biomarker Activity (AID 2283057); details: primary human foreskin fibroblasts; actives raise or lower the signal
Method in brief: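 Primary human foreskin fibroblasts (hDFCGF system), sampled 24 h after dosing; EGFR quantified by ELISA. Bidirectional fit relative to DMSO baseline; SRB total-protein staining in parallel cultures for cytotoxicity.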

[9] = read-out: Interleukin-8 (IL8), CXCL8 (gene 3576); test: BSK_hDFCGF_IL8: BioMAP Diversity Plus: hDFCGF Assay for Interleukin-8 (IL8) Biomarker Activity (AID 2283058); details: primary human foreskin fibroblasts; actives raise or lower the signal
Method in brief: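 IL-8 levels read by ELISA at 24 hours after dosing human skin fibroblast cultures. Parallel SRB staining assessed overt cytotoxicity, and gain or loss of signal was fitted against DMSO control.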

[10] = BSK_hDFCGF_Proliferation: Cell Proliferation Assessment in the BioMAP Diversity Plus: hDFCGF Assay (AID 2283059); details: primary human foreskin fibroblasts;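 further: curves fitted for both rise and fall of signal versus DMSO baseline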
Method in brief: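 Sub-confluent human foreskin fibroblast cultures receive test chemical […]. Relative cell number is quantified by sulforhodamine B staining (0.1%, after 10% TCA fixation) at 560 nm, with bidirectional fitting referenced to DMSO.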

[11] = read-out: Macrophage colony-stimulating factor (MCSF), CSF1 (gene 1435); test: BSK_hDFCGF_MCSF: BioMAP Diversity Plus: hDFCGF Assay for Macrophage colony-stimulating factor (MCSF) Biomarker Activity (AID 2283060); details: primary human foreskin fibroblasts; actives raise or lower the signal
Method in brief: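 M-CSF levels read by ELISA at 24 h post-dosing in human skin fibroblasts. Parallel cultures stained with SRB assessed cytotoxicity at the same time point; response fitted in both directions against the DMSO baseline.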

[12] = BSK_hDFCGF_SRB: Viability Assessment in the BioMAP Diversity Plus: hDFCGF Assay (AID 2283061); details: primary human foreskin fibroblasts;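 further: cells exposed to compound for 24 h before the read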
Method in brief: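 Viability was read as total protein: after 10% TCA fixation, wells were stained with 0.1% sulforhodamine B and read at 560 nm. Primary human foreskin fibroblasts were dosed for 24 h, with bidirectional fitting versus DMSO.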

[13] = read-out: TIMP metallopeptidase inhibitor 1 (TIMP1), TIMP1 (gene 7076); test: BSK_hDFCGF_TIMP1: BioMAP Diversity Plus: hDFCGF Assay for TIMP metallopeptidase inhibitor 1 (TIMP1) Biomarker Activity (AID 2283062); details: primary human foreskin fibroblasts; actives raise or lower the signal
Method in brief: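 TIMP-1 measured by ELISA 24 h after chemical dosing of primary human skin fibroblasts, with gain or loss fitted relative to DMSO. Parallel SRB staining (560 nm) monitored overt cytotoxicity.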

[14] = read-out: Monokine induced gamma interferon (MIG), CXCL9 (gene 4283); test: BSK_hDFCGF_MIG: BioMAP Diversity Plus: hDFCGF Assay for Monokine induced gamma interferon (MIG) Biomarker Activity (AID 2283063); details: primary human foreskin fibroblasts; actives raise or lower the signal
Method in brief: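 Human primary foreskin fibroblasts in the hDFCGF system, exposed to test chemical for 24 h; MIG measured by ELISA. Bidirectional curve fitting against DMSO negative control as activity baseline.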

[15] = read-out: Matrix Metallopeptidase 1 (MMP1), MMP1 (gene 4312); test: BSK_hDFCGF_MMP1: BioMAP Diversity Plus: hDFCGF Assay for Matrix Metallopeptidase 1 (MMP1) Biomarker Activity (AID 2283064); details: primary human foreskin fibroblasts; actives raise or lower the signal
Method in brief: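 Primary human foreskin fibroblasts in the hDFCGF system were dosed with test chemical, and MMP1 was measured by ELISA 24 h later. Values come from bidirectional curve fitting against the DMSO baseline.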

[16] = read-out: Vascular cell adhesion molecule 1 (VCAM1), VCAM1 (gene 7412); test: BSK_hDFCGF_VCAM1: BioMAP Diversity Plus: hDFCGF Assay for Vascular cell adhesion molecule 1 (VCAM1) Biomarker Activity (AID 2283065); details: primary human foreskin fibroblasts; actives raise or lower the signal;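 further: VCAM-1 protein level quantified by ELISA after 24 h chemical exposure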
Method in brief: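 ELISA readout of VCAM-1 on human dermal fibroblast primary cultures, 24 h after chemical exposure. Gain or loss of signal fitted in both directions against DMSO baseline.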

[17] = read-out: Plasminogen activator inhibitor-1 (PAI1), SERPINE1 (gene 5054); test: BSK_hDFCGF_PAI1: BioMAP Diversity Plus: hDFCGF Assay for Plasminogen activator inhibitor-1 (PAI1) Biomarker Activity (AID 2283066); details: primary human foreskin fibroblasts; actives raise or lower the signal
Method in brief: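 Human foreskin fibroblast primary cells, 24 h chemical exposure; PAI-1 measured by ELISA. Bidirectional fitting relative to DMSO; parallel cultures stained with SRB for total protein to flag overt cytotoxicity.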

[18] = read-out: Intercellular Adhesion Molecule 1 (ICAM1), ICAM1 (gene 3383); test: BSK_KF3CT_ICAM1: BioMAP Diversity Plus: KF3CT Assay for Intercellular Adhesion Molecule 1 (ICAM1) Biomarker Activity (AID 2283067); details: primary human keratinocytes with fibroblasts; actives raise or lower the signal
Method in brief: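 Cell-surface ICAM-1 was measured by ELISA 24 h after dosing primary human skin keratinocytes co-cultured with fibroblasts. Parallel SRB staining tracked overt cytotoxicity. Gain or loss of signal was fitted relative to DMSO.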

[19] = read-out: Interferon-gamma inducible Protein 10 (IP10), CXCL10 (gene 3627); test: BSK_KF3CT_IP10: BioMAP Diversity Plus: KF3CT Assay for Interferon-gamma inducible Protein 10 (IP10) Biomarker Activity (AID 2283068); details: primary human keratinocytes with fibroblasts; actives raise or lower the signal
Method in brief: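 ELISA read-out of IP-10 after 24 h chemical dosing of human skin primary co-culture (keratinocytes, foreskin fibroblasts). Gain or loss of signal relative to DMSO, bidirectional curve fit.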

[20] = BSK_KF3CT_SRB: Viability Assessment in the BioMAP Diversity Plus: KF3CT Assay (AID 2283069); details: primary human keratinocytes with fibroblasts;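 further: total protein by sulforhodamine B staining as a cytotoxicity measure; read 24 h after compound addition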
Method in brief: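 Human primary keratinocyte plus foreskin fibroblast co-culture exposed to chemicals for 24 h. Total protein measured by 0.1% sulforhodamine B staining after 10% TCA fixation, read at 560 nm; bidirectional fitting versus DMSO baseline.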

Measured: AC50

CCCCCCCc1ccc(O)cc1
inactive: [2] | [3] | [8]
active: [1] 39 µM | [4] 22.6 µM | [5] 38 µM | [6] 28.5 µM | [7] 15.5 µM | [9] 35.1 µM | [10] 13.5 µM | [11] 20 µM | [12] 30 µM | [13] 32.5 µM | [14] 28.5 µM | [15] 33.6 µM | [16] 20.7 µM | [17] 30.3 µM | [18] 33.3 µM | [19] 29 µM | [20] 30.7 µM

CCCCC(CC)COP(=O)(Oc1ccccc1)Oc1ccccc1 (stereo unspecified)
inactive: [2] | [3] | [5] | [6] | [8] | [18] | [19]
active: [1] 20 µM | [4] 4.03 µM | [7] 2.39 µM | [9] 11.9 µM | [10] 6.04 µM | [11] 6.1 µM | [12] 4.47 µM | [13] 5.46 µM | [14] 11 µM | [15] 6.33 µM | [16] 1.69 µM | [17] 6.48 µM | [20] 20 µM

CCCCC(CC)COC(=O)c1c(Br)c(Br)c(Br)c(Br)c1C(=O)OCC(CC)CCCC (stereo unspecified)
inactive: [1] | [2] | [3] | [4] | [5] | [6] | [7] | [8] | [9] | [10] | [11] | [12] | [13] | [14] | [15] | [17] | [18] | [19] | [20]

OCC1CO1 (stereo unspecified)
inactive: [1] | [2] | [3] | [4] | [5] | [6] | [7] | [8] | [9] | [10] | [11] | [12] | [13] | [14] | [15] | [17] | [18] | [19] | [20]

ClC1=C(Cl)C2(Cl)C3C(Cl)C(Cl)CC3C1(Cl)C2(Cl)Cl (stereo unspecified)
inactive: [3] | [5] | [8]
active: [1] 33.9 µM | [2] 24.1 µM | [4] 7.58 µM | [6] 25.4 µM | [7] 6.06 µM | [9] 10.8 µM | [10] 6.97 µM | [11] 5.82 µM | [12] 7.71 µM | [13] 8.69 µM | [14] 9.26 µM | [15] 10.1 µM | [17] 10.3 µM | [18] 31.9 µM | [19] 16.1 µM | [20] 28.2 µM

CCCCc1ccccc1
inactive: [1] | [2] | [3] | [4] | [5] | [6] | [7] | [8] | [9] | [10] | [11] | [12] | [13] | [14] | [15] | [17] | [18] | [19] | [20]

O=C(O)C=CC(F)(C(F)(F)F)C(F)(F)F
inactive: [1] | [2] | [3] | [4] | [5] | [6] | [7] | [8] | [9] | [10] | [11] | [12] | [13] | [14] | [15] | [17] | [18] | [19] | [20]

O=S(=O)(F)C(F)(F)C(F)(F)C(F)(F)C(F)(F)C(F)(F)C(F)(F)C(F)(F)C(F)(F)F
inactive: [1] | [2] | [3] | [4] | [5] | [6] | [7] | [8] | [9] | [10] | [11] | [12] | [13] | [14] | [15] | [17] | [18] | [19] | [20]

O=C(O)C(F)(F)OC(F)(F)C(F)(F)OC(F)(F)C(=O)O
inactive: [1] | [2] | [3] | [4] | [5] | [6] | [7] | [8] | [9] | [10] | [11] | [12] | [13] | [14] | [15] | [17] | [18] | [19] | [20]

CCOS(=O)(=O)OCC
inactive: [1] | [2] | [3] | [4] | [5] | [6] | [7] | [8] | [9] | [10] | [11] | [12] | [13] | [14] | [15] | [17] | [18] | [19] | [20]

CC(C)(C)c1ccc(O)cc1
inactive: [1] | [2] | [3] | [4] | [5] | [6] | [7] | [8] | [9] | [10] | [11] | [12] | [13] | [14] | [15] | [17] | [18] | [19] | [20]

CCOP(=S)(OCC)SCSc1ccc(Cl)cc1
active: [3] 16.5 µM | [4] 8.28 µM | [6] 1.6 µM | [11] 14.4 µM
inactive: [1] | [2] | [5] | [7] | [8] | [9] | [10] | [12] | [13] | [14] | [15] | [17] | [18] | [19] | [20]

c1ccc2c(c1)sc1ccccc12
inactive: [1] | [2] | [3] | [4] | [5] | [6] | [7] | [8] | [9] | [10] | [11] | [12] | [13] | [14] | [15] | [17] | [18] | [19] | [20]

CC(C)(C)OOC(C)(C)C
inactive: [1] | [2] | [3] | [4] | [5] | [6] | [7] | [8] | [9] | [10] | [11] | [12] | [13] | [14] | [15] | [17] | [18] | [19] | [20]

ClC(Cl)(Cl)c1ccccc1
inactive: [1] | [2] | [3] | [4] | [5] | [6] | [7] | [8] | [9] | [10] | [11] | [12] | [13] | [14] | [15] | [17] | [18] | [19]
